# Test results: PubChem BioAssay AID1654 (Sanford-Burnham Center for Chemical Genomics, 2009)
# In all, about 290,000 compounds went through this assay and about 1,500 (0.52%) were called active. No stated cut-off is given here; in the data, active means inhibition above about 50%; inactive means the rest. Shown is part of a subset that was picked to be rich in actives.
# Molecular target: Dual specificity protein phosphatase 3 (Homo sapiens) (UniProt P51452)
# Assay: inhibition of human DUSP3 activity – biochemical, absorbance, uHTS, primary screen (AID 1654)
# Details: recombinant VHR phosphatase, pNPP absorbance, at 13.3 µM, hits give high values
# Dual specificity protein phosphatase 3 (Homo sapiens), sequence (P51452 whole entry, looked up): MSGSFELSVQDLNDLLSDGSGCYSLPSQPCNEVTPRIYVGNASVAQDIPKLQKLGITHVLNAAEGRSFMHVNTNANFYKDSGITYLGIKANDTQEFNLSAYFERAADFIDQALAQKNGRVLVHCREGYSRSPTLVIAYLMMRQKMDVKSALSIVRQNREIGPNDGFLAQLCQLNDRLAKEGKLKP
row,SMILES,inhibition
1,O=S(=O)(c1ccc2c(c1)OCCO2)N1CCc2ccccc21,13.6% (inactive)
2,N=c1oc2ccccc2cc1C(=O)NCc1ccccc1,-2.5% (inactive)
3,CCN(CC)CCNC(=O)Cn1cnc2sc(C)c(S(=O)(=O)N3CCOCC3)c2c1=O,57.3% (active)
4,CCOc1ccc2[nH]c(=O)c(CN(CCCO)S(=O)(=O)c3ccc(F)cc3)cc2c1,39.4% (inactive)
5,CCOC(=O)CC1COCCN1C(=O)c1cc(COc2ccc(F)c(F)c2)on1 (stereo not given),-31.1% (inactive)
6,Cn1c(CCc2ccccc2)nnc1SCC(N)=O,2.3% (inactive)
7,CCN(CC)c1ccc(/C=N/NC(=O)CNC(=O)c2cccs2)cc1,10.2% (inactive)
8,CCn1c(=S)sc2c(=O)n(CC(=O)Nc3ccc(OC)cc3)c(C)nc21,57.9% (active)
9,O=c1c(-c2cccc(Cl)c2)c[nH]n1-c1ccccc1,12.5% (inactive)
10,Cc1ccc(S(=O)(=O)NCC(=O)N2CCOCCOCCOCCOCC2)cc1,33.9% (inactive)
11,CN(CC(=O)Nc1ccc(F)cc1)C(=O)c1ccc(-c2ccc(Cl)cc2)o1,16.7% (inactive)
12,COC(=O)C1(CCSC)NC(c2ccc(OC)cc2OC)C2C(=O)N(c3cccc(C(C)=O)c3)C(=O)C21 (stereo not given),4.9% (inactive)
13,O=C(/C=C/Nc1ccc(S(=O)(=O)Nc2cnc3ccccc3n2)cc1)c1cccnc1,16.5% (inactive)
14,C#CC(CCN1CCCCC1)(OC)c1ccccc1 (stereo not given),5.2% (inactive)
15,Cc1c(C(=O)NC(C)C2CC3CCC2C3)cccc1[N+](=O)[O-] (stereo not given),54.4% (active)
16,Cc1ccccc1Nc1c([N+](=O)[O-])ccc2nonc12,17.2% (inactive)
17,CCC(C)c1ccccc1NC(=O)CN(C)CC(=O)Nc1ccccc1SC (stereo not given),-2.9% (inactive)
18,Cc1c(C(=O)O)nnn1-c1nonc1N,17.9% (inactive)
19,CCOC(=O)c1c(S(=O)(=O)Nc2ccc(CN3CCC(C)CC3)cc2)c(C)n(C)c1C,-22.3% (inactive)
20,COc1ccc(NC2CCCN(C(=O)c3ccncc3)C2)cc1 (stereo not given),54.2% (active)

row,SMILES,inhibition
1,CCC(=O)Nc1ccc(-c2ccc(N3CCCCC3)nn2)cc1,-19.8% (inactive)
2,Cc1sc2ncn(CC(=O)NCCN(C)C)c(=O)c2c1S(=O)(=O)N1CCC(C)CC1,5.1% (inactive)
3,Cc1cc(C)cc(N(CCC#N)C(=O)CN2C(=O)NC3(CCCC3)C2=O)c1,-12.4% (inactive)
4,CN(C)S(=O)(=O)N1CCC(Oc2cccc(C(=O)NCCCC3CCCC3)c2)CC1,-1.9% (inactive)
5,O=C(C(NS(=O)(=O)c1cccc2nsnc12)c1ccccc1)N1CCN(c2ccccn2)CC1 (stereo not given),52.7% (active)
6,COc1ccc(N(CC(=O)N2CCOCC2)S(=O)(=O)c2ccccc2)cc1Cl,18.1% (inactive)
7,CCCCCn1c(=O)[nH]c2cc(C(=O)NCCCN3CCCCC3C)ccc2c1=O (stereo not given),22.4% (inactive)
8,Cc1cc(C)nc(SC2CCCCC2NS(=O)(=O)c2ccc(Cl)cc2)n1 (stereo not given),1.5% (inactive)
9,Cc1cc(C)nc(NS(=O)(=O)c2ccc(N3C(=O)C4CCCCC4C3=O)cc2)n1 (stereo not given),57.6% (active)
10,CN(C(=O)c1ccccc1)c1nccnc1C#N,25% (inactive)
11,Cc1ccc(C2C3=C(Nc4[nH]n(-c5ccccc5)c(=O)c42)c2ccccc2C3=O)cc1 (stereo not given),1.7% (inactive)
12,CCc1ccc(N2CC(C(=O)Nc3ccc(S(=O)(=O)Nc4nccs4)cc3)CC2=O)cc1 (stereo not given),-2.6% (inactive)
13,CCOC(=O)c1ccc2[nH]c3c(c2c1)CCCC3NC=O (stereo not given),5.2% (inactive)
14,Cc1c(CC(=O)N2CCN(C(=O)C3COc4ccccc4O3)CC2)c(=O)oc2c(O)c(O)ccc12 (stereo not given),9.7% (inactive)
15,CCCC(C)NC(=O)C1CCN(C(=O)C2CC(=O)N(c3ccc(C)cc3)C2)CC1 (stereo not given),13% (inactive)
16,COc1ccccc1OCCOc1ccc(/C=C2\C(=N)N3N=C(C)SC3=NC2=O)cc1,59.3% (active)
17,CC(=O)N1c2ccc(S(=O)(=O)N3CCCC(C(=O)NCc4ccc(Cl)cc4)C3)cc2CC1C (stereo not given),52.7% (active)
18,N#Cc1c(-c2ccccc2)nc(SCc2ccc([N+](=O)[O-])cc2)[nH]c1=O,4.1% (inactive)
19,COc1ccc([N+](=O)[O-])cc1N(CC(=O)Nc1ccccc1C(=O)N1CCOCC1)S(C)(=O)=O,29.6% (inactive)
20,CCOC(=O)C1CCN(C(=O)COc2cccc3ccccc23)CC1,1.1% (inactive)

row,SMILES,inhibition
1,Cc1cc(C)c(S(=O)(=O)c2cc(F)ccc2C)c(=O)[nH]1,56.9% (active)
2,Cc1ccc(C(=O)N2CCCC2)c(F)c1F,11.9% (inactive)
3,CCCn1c(C(O)c2cc(OC)ccc2OC)nc2ccccc21 (stereo not given),6.4% (inactive)
4,CSc1ncccc1C(=O)NC1CCCCCC1,21.8% (inactive)
5,CC1CN(C(=S)Nc2ccc(Br)cc2Cl)CC(C)O1 (stereo not given),15% (inactive)
6,O=C(NCCOc1cccnc1)c1ccc(OC2CCN(Cc3ccccn3)CC2)cc1,18.5% (inactive)
7,Cn1c(SCc2ccc(F)cc2)nnc1-c1ccncc1,53% (active)
8,CCOCCCNCc1cc(Br)ccc1OCC,3% (inactive)
9,CC(=O)c1cccc(NC(=O)C2CCCN(S(=O)(=O)c3cccc4nonc34)C2)c1 (stereo not given),50.4% (active)
10,CCc1nnc(NC(=O)c2cccc(S(=O)(=O)N(C)c3ccc(OC)cc3)c2)s1,13.9% (inactive)
11,Cc1cc(-c2nnc(SCC(=O)Nc3ccc(F)cc3)n2N)n[nH]1,8% (inactive)
12,CCN(CC)CCCNC(=O)Cn1cnc2sc(C)c(S(=O)(=O)N3CCN(c4ncccn4)CC3)c2c1=O,7.7% (inactive)
13,Cn1nnc(NC(=S)NC(=O)c2ccccc2)n1,8.5% (inactive)
14,COc1ccc(NC(=O)C2CCCN(S(=O)(=O)c3cccc4cccnc34)C2)cc1OC (stereo not given),23.6% (inactive)
15,COc1cc(C(=O)NCc2ccc(-n3cccc3)cc2)cc(OC)c1OC,33.3% (inactive)
16,Cc1ccc(S(=O)(=O)Nc2nc(C)cc(-n3nc(C)cc3C)n2)cc1,28.3% (inactive)
17,C[C@H](NC(=O)C1CCN(S(=O)(=O)c2ccccc2)CC1)C(=O)NCc1ccccc1,52.3% (active)
18,Cc1cc(C)c(S(=O)(=O)N(C)CC(=O)NCC2CCCO2)c(C)c1 (stereo not given),20.6% (inactive)
19,COc1ccc(NC(=O)c2cc([N+](=O)[O-])ccc2NC(=O)CNC2CCCCC2C)c(OC)c1 (stereo not given),12.5% (inactive)
20,COc1ccc(S(=O)(=O)N2CCC(C(=O)N3CCc4ccccc4C3)CC2)cc1OC,11.7% (inactive)
